# Experimental data taken from the supplement of paper PMC11001985.
# Compound: C#CCNC(=O)CCSSCCC(=O)NCCc1ccc(C=O)c(C=O)c1
# Assay: lysine labeling ratio R10:1 (500 µM / 50 µM probe), SILAC-ABPP in living cells; higher = lower intrinsic lysine reactivity toward the probe, active = 2 or less
# Settings: HeLa; probe concentrations 500 vs 50 µM
# How it was run: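 Each lysine carries an R value: the filtered median of MS1 peptide ratios of high probe to low probe, with the median then taken over forward and reverse replicates. These came from living SILAC light and heavy HeLa cells in PBS at room temperature labelled with an alkyne-tagged, disulfide-linked lysine probe at 500 µM or 50 µM, in forward and reverse swaps. The lysates were mixed, clicked to biotin-azide, trypsin-digested, captured on neutravidin, released by DTT, alkylated and run by LC-MS/MS on a TIMS-TOF Pro. The highest value allowed is 20.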
# Sequence of UniProt Q14126 (Q14126 whole entry): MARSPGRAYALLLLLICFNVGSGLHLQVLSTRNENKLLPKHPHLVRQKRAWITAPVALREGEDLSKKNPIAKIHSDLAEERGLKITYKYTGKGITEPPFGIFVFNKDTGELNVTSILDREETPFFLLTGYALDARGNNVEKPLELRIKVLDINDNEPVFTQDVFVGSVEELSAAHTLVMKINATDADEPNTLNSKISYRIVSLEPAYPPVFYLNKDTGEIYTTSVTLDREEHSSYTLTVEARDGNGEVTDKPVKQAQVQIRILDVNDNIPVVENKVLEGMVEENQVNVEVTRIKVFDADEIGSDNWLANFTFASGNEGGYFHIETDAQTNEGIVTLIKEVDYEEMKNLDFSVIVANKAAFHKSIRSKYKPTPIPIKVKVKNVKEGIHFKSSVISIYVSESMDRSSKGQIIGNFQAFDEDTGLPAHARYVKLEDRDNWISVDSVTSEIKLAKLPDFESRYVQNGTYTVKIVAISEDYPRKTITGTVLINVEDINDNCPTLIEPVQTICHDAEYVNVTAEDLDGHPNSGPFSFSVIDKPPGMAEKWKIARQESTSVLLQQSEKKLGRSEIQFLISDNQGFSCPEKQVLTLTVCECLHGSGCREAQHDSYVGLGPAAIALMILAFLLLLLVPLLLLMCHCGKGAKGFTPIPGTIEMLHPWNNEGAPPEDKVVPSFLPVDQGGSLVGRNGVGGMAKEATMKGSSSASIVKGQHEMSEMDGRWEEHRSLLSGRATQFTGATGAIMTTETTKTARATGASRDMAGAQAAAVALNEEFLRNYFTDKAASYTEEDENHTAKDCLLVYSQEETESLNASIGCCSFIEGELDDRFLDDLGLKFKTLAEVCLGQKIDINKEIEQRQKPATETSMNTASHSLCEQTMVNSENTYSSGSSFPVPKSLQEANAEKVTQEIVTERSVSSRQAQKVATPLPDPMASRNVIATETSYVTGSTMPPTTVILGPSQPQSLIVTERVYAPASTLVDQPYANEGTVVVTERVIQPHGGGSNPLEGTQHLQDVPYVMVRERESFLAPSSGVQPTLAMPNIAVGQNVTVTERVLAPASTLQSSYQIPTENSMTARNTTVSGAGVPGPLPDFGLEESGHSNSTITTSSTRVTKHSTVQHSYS
# Sequence of UniProt P28070 (P28070 whole entry): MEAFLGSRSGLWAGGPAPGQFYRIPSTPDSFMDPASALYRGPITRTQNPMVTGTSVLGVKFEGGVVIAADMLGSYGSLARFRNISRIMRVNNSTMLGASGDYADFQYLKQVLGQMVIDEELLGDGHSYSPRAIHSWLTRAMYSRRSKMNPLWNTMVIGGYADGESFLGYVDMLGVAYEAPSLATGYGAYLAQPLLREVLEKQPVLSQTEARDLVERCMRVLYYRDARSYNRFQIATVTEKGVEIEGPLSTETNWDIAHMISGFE
# Sequence of UniProt Q9BVK6 (Q9BVK6 whole entry): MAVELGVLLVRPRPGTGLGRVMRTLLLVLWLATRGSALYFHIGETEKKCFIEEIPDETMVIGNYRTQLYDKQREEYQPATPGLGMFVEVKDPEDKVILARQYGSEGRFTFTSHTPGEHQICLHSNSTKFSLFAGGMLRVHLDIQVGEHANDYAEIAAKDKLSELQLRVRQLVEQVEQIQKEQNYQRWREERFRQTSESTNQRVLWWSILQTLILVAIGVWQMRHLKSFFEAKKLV
# Sequence of UniProt P61019 (P61019 whole entry, looked up): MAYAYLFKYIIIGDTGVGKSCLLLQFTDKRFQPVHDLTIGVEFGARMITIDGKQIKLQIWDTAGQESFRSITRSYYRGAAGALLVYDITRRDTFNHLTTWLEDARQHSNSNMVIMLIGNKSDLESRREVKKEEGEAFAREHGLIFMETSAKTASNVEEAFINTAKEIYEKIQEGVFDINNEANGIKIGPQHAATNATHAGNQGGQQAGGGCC
# Sequence of UniProt Q7KYR7 (Q7KYR7 whole entry): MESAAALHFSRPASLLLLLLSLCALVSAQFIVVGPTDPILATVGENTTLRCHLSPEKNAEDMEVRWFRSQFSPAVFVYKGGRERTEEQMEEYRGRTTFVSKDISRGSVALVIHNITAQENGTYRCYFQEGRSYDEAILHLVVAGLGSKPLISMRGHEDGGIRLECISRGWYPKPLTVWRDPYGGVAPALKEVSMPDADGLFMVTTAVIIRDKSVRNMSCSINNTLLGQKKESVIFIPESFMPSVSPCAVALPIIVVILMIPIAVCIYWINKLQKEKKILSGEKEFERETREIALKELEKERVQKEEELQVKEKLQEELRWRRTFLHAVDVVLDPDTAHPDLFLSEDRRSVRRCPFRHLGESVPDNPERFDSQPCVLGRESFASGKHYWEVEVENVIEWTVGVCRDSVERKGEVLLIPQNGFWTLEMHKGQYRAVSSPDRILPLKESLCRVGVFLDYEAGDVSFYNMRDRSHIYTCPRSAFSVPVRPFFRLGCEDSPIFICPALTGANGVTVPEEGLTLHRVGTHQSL
# Sequence of UniProt P06733 (P06733 whole entry): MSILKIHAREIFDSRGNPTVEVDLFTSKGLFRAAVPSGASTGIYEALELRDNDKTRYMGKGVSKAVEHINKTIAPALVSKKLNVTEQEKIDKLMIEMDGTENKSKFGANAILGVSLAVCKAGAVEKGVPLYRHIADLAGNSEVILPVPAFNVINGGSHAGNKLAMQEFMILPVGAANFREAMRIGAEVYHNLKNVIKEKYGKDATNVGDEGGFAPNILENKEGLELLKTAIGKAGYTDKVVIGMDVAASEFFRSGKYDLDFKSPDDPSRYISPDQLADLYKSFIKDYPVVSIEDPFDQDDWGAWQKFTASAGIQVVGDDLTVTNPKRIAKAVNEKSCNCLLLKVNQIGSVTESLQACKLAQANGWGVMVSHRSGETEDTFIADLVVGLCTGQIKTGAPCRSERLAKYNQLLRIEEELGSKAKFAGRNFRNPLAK
# Sequence of UniProt P19256 (P19256 whole entry): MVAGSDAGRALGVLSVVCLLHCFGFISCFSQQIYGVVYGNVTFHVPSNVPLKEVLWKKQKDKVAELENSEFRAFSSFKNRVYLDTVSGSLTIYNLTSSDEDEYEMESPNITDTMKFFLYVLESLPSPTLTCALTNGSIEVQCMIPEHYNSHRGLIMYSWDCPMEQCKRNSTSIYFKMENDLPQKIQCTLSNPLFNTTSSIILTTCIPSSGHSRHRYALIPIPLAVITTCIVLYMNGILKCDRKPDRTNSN
# Sequence of UniProt P26038 (P26038 whole entry): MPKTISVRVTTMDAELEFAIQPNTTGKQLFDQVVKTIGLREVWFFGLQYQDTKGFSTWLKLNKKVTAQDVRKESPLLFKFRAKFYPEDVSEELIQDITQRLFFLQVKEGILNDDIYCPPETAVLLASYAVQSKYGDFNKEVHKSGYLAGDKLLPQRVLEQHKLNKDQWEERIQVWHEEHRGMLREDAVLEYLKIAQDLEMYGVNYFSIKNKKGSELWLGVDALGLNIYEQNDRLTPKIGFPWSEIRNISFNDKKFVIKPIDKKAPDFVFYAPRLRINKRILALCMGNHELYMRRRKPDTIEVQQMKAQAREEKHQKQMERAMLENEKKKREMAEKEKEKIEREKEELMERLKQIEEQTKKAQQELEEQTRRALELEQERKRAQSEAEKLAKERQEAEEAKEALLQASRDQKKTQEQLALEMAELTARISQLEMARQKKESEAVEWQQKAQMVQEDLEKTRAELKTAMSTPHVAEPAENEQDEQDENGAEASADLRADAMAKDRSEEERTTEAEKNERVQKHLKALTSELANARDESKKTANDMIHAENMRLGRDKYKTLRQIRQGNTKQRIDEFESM
# Sequence of UniProt P30101 (P30101 whole entry): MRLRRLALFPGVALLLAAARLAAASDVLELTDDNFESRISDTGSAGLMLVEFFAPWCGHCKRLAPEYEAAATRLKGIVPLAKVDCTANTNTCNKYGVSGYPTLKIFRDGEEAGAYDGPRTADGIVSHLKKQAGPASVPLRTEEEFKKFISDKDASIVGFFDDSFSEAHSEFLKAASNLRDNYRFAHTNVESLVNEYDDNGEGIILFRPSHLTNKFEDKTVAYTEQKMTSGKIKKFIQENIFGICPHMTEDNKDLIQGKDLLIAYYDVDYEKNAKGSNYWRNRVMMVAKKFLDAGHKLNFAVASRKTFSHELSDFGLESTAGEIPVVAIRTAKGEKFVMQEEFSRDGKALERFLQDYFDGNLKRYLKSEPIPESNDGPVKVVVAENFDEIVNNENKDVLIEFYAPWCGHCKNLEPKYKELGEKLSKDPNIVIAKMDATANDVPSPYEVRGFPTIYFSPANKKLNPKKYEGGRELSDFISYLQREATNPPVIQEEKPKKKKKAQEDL
# Sequence of UniProt Q9H307 (Q9H307 whole entry): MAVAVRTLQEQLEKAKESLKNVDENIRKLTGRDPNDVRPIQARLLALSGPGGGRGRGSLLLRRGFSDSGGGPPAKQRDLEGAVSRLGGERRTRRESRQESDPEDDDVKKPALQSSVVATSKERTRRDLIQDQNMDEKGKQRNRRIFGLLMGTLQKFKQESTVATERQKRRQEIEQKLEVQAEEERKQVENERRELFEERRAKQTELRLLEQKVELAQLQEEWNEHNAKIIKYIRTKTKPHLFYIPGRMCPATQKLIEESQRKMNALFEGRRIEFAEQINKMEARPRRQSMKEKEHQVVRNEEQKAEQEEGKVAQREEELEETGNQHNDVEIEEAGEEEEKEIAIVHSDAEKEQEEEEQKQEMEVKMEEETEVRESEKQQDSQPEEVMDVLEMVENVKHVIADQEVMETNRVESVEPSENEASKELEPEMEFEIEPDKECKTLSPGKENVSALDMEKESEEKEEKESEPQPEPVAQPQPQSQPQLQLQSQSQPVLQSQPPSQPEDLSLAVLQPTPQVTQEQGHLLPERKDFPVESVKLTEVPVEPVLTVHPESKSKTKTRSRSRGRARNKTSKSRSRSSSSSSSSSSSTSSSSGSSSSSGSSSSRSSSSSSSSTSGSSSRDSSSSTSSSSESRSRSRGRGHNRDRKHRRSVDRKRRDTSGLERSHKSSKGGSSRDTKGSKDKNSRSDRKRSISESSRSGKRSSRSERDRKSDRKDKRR
row,Target,lysine labeling ratio R10:1
1,RPL12 (lysine site: K54) (UniProt P30050),0.658 (active)
2,TMED9 (lysine site: K71) (UniProt Q9BVK6),5.82 (inactive)
3,THRAP3 (lysine site: K486) (UniProt Q9Y2W1),1.7 (active)
4,MSN (lysine site: K388) (UniProt P26038),1.79 (active)
5,PSMB4 (lysine site: K201) (UniProt P28070),3.87 (inactive)
6,LRP1 (lysine site: K458) (UniProt Q07954),2.56 (inactive)
7,PNN (lysine site: K262) (UniProt Q9H307),1.08 (active)
8,ITGAV (lysine site: K338) (UniProt P06756),3.21 (inactive)
9,ACSL4 (lysine site: K702) (UniProt O60488),2.14 (inactive)
10,BTN2A1 (lysine site: K101) (UniProt Q7KYR7),2.46 (inactive)
11,PDIA3 (lysine site: K130) (UniProt P30101),3.07 (inactive)
12,CD58 (lysine site: K78) (UniProt P19256),8.22 (inactive)
13,LAMB1 (lysine site: K1495) (UniProt P07942),4.06 (inactive)
14,RAB2A (lysine site: K131) (UniProt P61019),1.7 (active)
15,DSG2 (lysine site: K72) (UniProt Q14126),2.67 (inactive)
16,ENO1 (lysine site: K406) (UniProt P06733),10 (inactive)
17,SPTAN1 (lysine site: K1288) (UniProt Q13813),1.21 (active)
